Screening results from PubChem BioAssay.
Rows were chosen to be rich in hits. Some 3.2% of all compounds tested hit in one or more screens of this group.
Tau fluor counter: Counterscreen qHTS for Inhibitors of Tau Fibril Formation, Fluorescence Polarization | tau K18 P301L Alexa594 fluorescence, heparin fibrillization | Potency, µM (titrated, usually from 57.7 µM), for inactives: at the highest dose activity change, negative = decrease | 0.93% of 280,000 active; note: potency is the fitted concentration of half-maximal effect; % is set by controls: 0 for no effect and ±100 for the full control effect; nearly all actives have a fitted effect of over 55% in size
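Human K18 P301L tau (15 uM unlabeled plus 0.24 uM Alexa 594-labeled, final) in 100 mM sodium acetate pH 7 was mixed with compound and 20 uM heparin and incubated 6 hr at 37 C.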
JMJD2E inh: qHTS Assay for Inhibitors of Human Jumonji Domain Containing 2E (JMJD2E); Lysine-specific demethylase 4E (Homo sapiens), B2RXH2; JMJD2E catalytic domain, FDH-coupled NADH fluorescence (FDH is formaldehyde dehydrogenase); Potency, µM (top dose mostly 57.1 µM), for inactives: top-dose activity change, negative = inhibition, usual class: inhibitors; 1.6% of 230,000 active; AID 2147, 2009; active = well fitted inhibition curve with a large enough effect, not every such curve was filed as active; inconclusive = small, poorly fitted or top-dose-only effect, or another doubt; inactive = no such curve, though single readings can be large or run the other way;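 note: potency is the fitted concentration of half-maximal effect; 0% = wells with enzyme and -100% = buffer wells without enzyme; nearly all actives have a fitted effect of over 50% in size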
Target sequence (B2RXH2 1-337 limits assumed): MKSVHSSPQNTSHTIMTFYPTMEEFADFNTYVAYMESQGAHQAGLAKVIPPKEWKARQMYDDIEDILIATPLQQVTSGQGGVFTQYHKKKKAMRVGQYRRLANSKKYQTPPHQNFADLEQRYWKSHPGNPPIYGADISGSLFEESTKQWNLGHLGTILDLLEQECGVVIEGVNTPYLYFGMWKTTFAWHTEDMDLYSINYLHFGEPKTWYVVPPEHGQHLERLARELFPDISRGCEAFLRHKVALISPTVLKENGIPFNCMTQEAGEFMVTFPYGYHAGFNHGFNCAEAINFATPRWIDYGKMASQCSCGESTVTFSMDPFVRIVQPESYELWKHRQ
Tau FP inhib: qHTS for Inhibitors of Tau Fibril Formation, Fluorescence Polarization | AID 1468, 2008 | 0.39% of 280,000 active | Potency, µM (series often up to 57.7 µM), without a hit: at the highest dose activity, negative = inhibition, hits mostly inhibitors | K18 P301L tau heparin fibrillization, Alexa594 FP, 6 h | Microtubule-associated protein tau (Homo sapiens), P10636; note: potency is the fitted concentration of half-maximal effect; % is set by controls: 0 for no effect and ±100 for the full control effect; nearly all actives have a fitted effect of over 55% in size
Target sequence (P10636 561-689 P618L limits assumed): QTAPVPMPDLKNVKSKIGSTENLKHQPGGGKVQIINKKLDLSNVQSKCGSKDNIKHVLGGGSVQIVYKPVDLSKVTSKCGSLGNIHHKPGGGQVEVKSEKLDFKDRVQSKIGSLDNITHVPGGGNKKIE
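Recombinant K18 P301L […], labeled with Alexa 594 at 0.24 uM over 15 uM unlabeled; heparin inducer 20 uM final; 37 C, 6 hr; FP endpoint.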
CBFb-RUNX1 inh: qHTS Assay for Compounds Blocking the Interaction Between CBF-beta and RUNX1 for the Treatment of Acute Myeloid Leukemia. AlphaScreen CBFb-His/RUNX1-biotin binding, biochemical. 230,000 tested, under 10 active. Potency, µM (highest dose often 59.8 µM), without a hit: at the top dose activity, negative = inhibition, most hits filed as inhibitors. AID 1477, 2009; note: % of control where 0% means no effect
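AlphaScreen proximity signal reports loss of binding between His-tagged CBF-beta and biotin-labelled RUNX1, each at 30 nM. Proteins are pre-associated for 20 minutes, compounds added for 15 minutes, then beads for 90 minutes, all at ambient temperature.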
Tau fibril ThT: qHTS for Inhibitors of Tau Fibril Formation, Thioflavin T Binding | Microtubule-associated protein tau (Homo sapiens), P10636 | recombinant tau K18 P301L (four-repeat tau fragment), heparin-induced fibrillization, ThT fluorescence | Potency, µM (highest dose often 57.4 µM), for inactives: at the highest dose activity, negative = inhibition, hits mostly inhibitors | 2.1% of 270,000 active | AID 1460, 2008; note: potency is the fitted concentration of half-maximal effect; % is set by controls: 0 for no effect and ±100 for the full control effect; nearly all actives have a fitted effect of over 55% in size
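Aggregation was driven by heparin (20 uM final) acting on recombinant tau […] bearing P301L in 100 mM sodium acetate pH 7; fibrils were detected with Thioflavin T.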
Lamin A splicing: qHTS Assay for Modulators of Lamin A Splicing | HeLa LMNA splicing GFP/RFP minigene ratio, 48 h | Potency, µM (top dose mostly 46.1 µM), inactives show top-dose ratio change, negative = inhibition, hits mostly inhibitors | 0.01% of 200,000 active; active = well fitted inhibition curve with a large enough effect in the signal ratio, with a control signal flat, not every such curve was filed as active; inconclusive = small, poorly fitted or top-dose-only effect, or effect the other way, or a change in a side signal; the % refers to the signal ratio; note: potency is the fitted concentration of half-maximal effect; % is set by controls: 0 for no effect and ±100 for the full control effect
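S3 HeLa stable clones carrying a lamin A-EGFP splicing minigene plus DsRed2 were seeded at 600 cells/well in Opti-MEM with 2% FBS, pin-dosed and incubated 48 h at 37°C. Acumen cytometry (488 nm) gave the GFP/RFP total-intensity ratio.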
Active calls of the source: *; ? = inconclusive; · = no result shown; [ ] = remark or other dose. Unless noted, calls come from the whole dose curve; as a rule, active = well fitted curve in the direction sought with a large enough effect; inconclusive = small, poorly fitted or top-dose-only effect, or another doubt; inactive = no such curve, though single readings can be large; an effect the other way counts as inactive or inconclusive.

SMILES | Tau fluor counter | JMJD2E inh | Tau FP inhib | CBFb-RUNX1 inh | Tau fibril ThT | Lamin A splicing
COc1ccc(OC)c(/C=C2\SC(=S)N(C(C(=O)O)c3ccccc3)C2=O)c1 (stereo unspecified) | -15% | -6% | -12% | -8% | 16µM* | ·
COC(=O)CN1C(=O)C(C)(C)c2cc(S(=O)(=O)NCc3ccc(Cl)cc3)ccc21 | -14% | · | 1% | · | -3% | -1%[46 µM]
Cc1ccccc1OCC(=O)N/N=C1\SCC(=O)N1Cc1ccccc1 | 2% | 2% | 0% | -2% | 6% | ?
Cc1[nH]c(C(=O)N/N=C/c2ccc(N(C)C)cc2)c(C)c1C(=O)N/N=C/c1ccc(N(C)C)cc1 | ? | ? | 0% | -25% | 2.2µM* | -4%[9.22 µM]
CCN(CC)c1ccc2cc(C(=O)Nc3ccccn3)c(=O)oc2c1 | 2% | 4.5µM* | 0% | ? | ? | -12%
COC(=O)c1ccccc1NC(=O)c1ccc(-c2ccc(Br)cc2)o1 | -5% | 3.5µM* | -2% | -3% | -16% | 3%
CCOc1cccc(/C=N/NC(=S)Nc2cc(S(=O)(=O)N3CCOCC3)ccc2N2CCOCC2)c1O | ? | 32µM* | ? | ? | -13% | ?
CCn1c(C)cc(/C=C2/NC(=O)N(Cc3ccccc3F)C2=O)c1C | -28% | ? | -10% | -32% | ? | ?
COc1ccc(C(CC(=O)Nc2ccc(OC)c(OC)c2)N2Cc3ccccc3C2=O)cc1 (stereo unspecified) | -25% | · | -1% | · | -14% | 0%[46 µM]
CCOC(=O)c1sc(NC(=O)Nc2ccccc2)cc1C | 14µM*[quencher] | -5% | ? | 6% | ? | ?
COc1ccc(N=C2NC(=O)/C(=C\C=C\c3ccco3)S2)cc1 | ? | ? | ? | ? | 8.9µM* | -14%[9.22 µM]
COc1ccc(NC(=O)Nc2nnc(CC(=O)Nc3ccccc3)s2)cc1 | -26% | -3% | 1% | 0% | · | ·
Cc1ccnc(NC(c2ccccc2F)c2ccc3cccnc3c2O)c1 (stereo unspecified) | -24% | · | 5% | · | ? | ·
COc1ccc(O)c(C(=O)c2cc(SCC(=O)O)c3nc4sc5c(c4c(=O)n3c2)CCCC5)c1 | -25% | ? | -7% | -2% | 18µM* | ·
Cc1c(C2=CCN(S(=O)(=O)c3ccc(Cl)cc3)CC2)c2ccccc2n1CC(=O)N1CCCC1 | 5% | · | 7% | · | 16% | ·
COc1cccc(NC(=O)c2cc3c(-c4ccc(Cl)cc4)nn(C)c3s2)c1 | ? | · | 16µM* | · | 1% | ·
O=C(Oc1c(CN2CCOCC2)cc(Cl)c2cccnc12)c1ccccc1 | -20% | -20% | ? | ? | ? | ·
CCc1ccc(CNC(=O)c2ccc3nc(C(C)C)oc3c2)cc1 | -14% | · | -1% | · | -15% | 2%[46 µM]
Cc1ccc(S(=O)(=O)NC2=C(N3CCN(Cc4ccccc4)CC3)C(=O)c3ccccc3C2=O)cc1 | -25% | -1% | 6% | -6% | ? | -14%
CCOC(=O)Cc1csc(NC(=O)c2ccc(Br)o2)n1 | -4% | 0% | 1% | 5% | -19% | 1%
O=C(N/N=C/c1ccc(OC(=O)c2ccccc2)c([N+](=O)[O-])c1)c1ccc(O)cc1 | ? | -14% | -12% | 21% | 8.9µM* | -15%
Cc1nn(-c2ccccc2)c(N)c1N=Nc1ccc(Cl)cc1 | ? | -10% | -6% | ? | 7.9µM* | -4%
O=c1c(Cl)c(O)c2cccc3c4ccccc4n1c23 | ? | ? | ? | 9% | 14µM* | 20%
C[C@@H]1CC2(OC[C@]3(C)O[C@H]23)O[C@H]2C[C@@]3(C)[C@@H]4CC[C@H]5C(C)(C)C(O[C@@H]6OC[C@@H](O)[C@H](O)[C@H]6O)CC[C@@]56C[C@@]46CC[C@]3(C)[C@@H]12 (stereo partly specified) | · | · | · | 23%[21.7 µM] | · | ·
COc1cc2c(c(OC)c1OC)-c1c(cc3c(c1OC)OCO3)CC(C)C(C)(O)C2OC(=O)c1ccccc1 (stereo unspecified) | · | · | · | 14% | · | ·
